PLCg1 inh = inhibitors of human phospholipase C gamma1. P19174. inhibition, % at 12.2 µM. purified PLC-gamma1, fluorogenic substrate, fluorescence. 0.84% of 370,000 active; in the data active = inhibition above about 9.5%
KLK7 zymogen act = activators of human kallikrein-7 zymogen | P49862 | purified proKLK7, EDANS-DABCYL substrate fluorescence; 100% is mature enzyme control, 0% vehicle | activation, % at 7 µM | 0.9% of 370,000 active | AID 652039;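 active = activation above the mean of all tested compounds plus 3 SD, computed per campaign excluding outliers beyond control limits, cut at about 13% in these data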
PLCb3 inh = PLC-beta3 (human) inhibition, primary screen | Q01970 | Purified PLC-beta3, fluorogenic substrate, fluorescence | inhibition, % at 12.2 µM | 0.18% of 370,000 active | AID 720704; in the data active = inhibition above about 11%;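 also: 0% = median of compound wells on plate and 100% = full blocker control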
ADAM10 inh = ADAM10 inhibition, QFRET primary screen; 0.62% of 370,000 active; inhibition, % at 7 µM; O14672; recombinant ADAM10, EDANS/DABCYL FRET peptide cleavage, 3 h;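 active = inhibition above a per-campaign cutoff equal to the mean of compounds falling between control-based bounds plus 3 SD, cut at about 20% in these data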;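 also: 0% = DMSO wells while the 100% control is not disclosed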
ADAM17 inh = inhibitors of human ADAM17. P78536. recombinant ADAM17, EDANS/DABCYL FRET peptide cleavage. inhibition, % at 6.95 µM. 0.83% of 370,000 active. AID 720648;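 active = inhibition above the mean of compounds lying between control limits plus 3 SD, set per campaign, cut at about 8.5% in these data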;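 also: 0% = DMSO-only wells as the low control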
ADAM10 confirm = human ADAM10 inhibition, confirmation; shares compounds with ADAM10 inh; ADAM10 QFRET peptide cleavage, EDANS fluorescence; inhibition, % at 6.95 µM; 1% of 2,100 active;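 active = inhibition above about 20% chosen separately for each screening run, limit read from the data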;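 also: 0% = DMSO wells and 100% = marimastat wells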
ADAM17 ctr = ADAM17 inhibition, counter-screen for ADAM10 exosite hits. shares compounds with ADAM10 inh. ADAM17 QFRET peptide cleavage, EDANS fluorescence. inhibition, % at 6.95 µM. 0.5% of 2,100 active. AID 743214;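 active = mean triplicate inhibition above the solvent-only control wells' mean plus 3 SD, cut at about 12% in these data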;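 also: 0% = DMSO wells and 100% = marimastat wells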
* = called active by the depositor; . = no result given. Sampled rows, rich in hits. Any-hit rate of the full collection: about 2.9%.

SMILES | PLCg1 inh | KLK7 zymogen act | PLCb3 inh | ADAM10 inh | ADAM17 inh | ADAM10 confirm | ADAM17 ctr
Cn1cc(C(=O)c2ccc(Cl)cc2Cl)cc1C(=O)N/N=C(\N)COc1ccc(Cl)cc1Cl | 12* | 0 | -1 | 30* | 20* | 12 | 4
CCCCn1c(SCc2nc(N)nc(Nc3ccccc3C)n2)nc2ccccc2c1=O | -1 | 1 | 1 | 21* | 4 | 15 | 5
Cn1nc([N+](=O)[O-])c(C(C#N)c2ccccn2)c(Cl)c1=O (stereo not drawn) | -10 | -1 | -17 | -7 | -3 | . | .
COc1ccc(CCNC(=O)COc2ccc(S(=O)(=O)NC3CCCCC3)cc2Cl)cc1 | 9 | 0 | 5 | 23* | 7 | 3 | 1
CCOc1cc(C)c(-c2onc(C(F)(F)F)c2-c2csc(C)n2)c(O)c1 | 0 | 0 | 7 | 22* | 6 | 3 | 1
Cc1ccc2nc3ccc(N4CCCCCCC4)nn3c(=O)c2c1 | -62 | 2 | -80 | -14 | -8 | . | .
CCOc1ccc(-c2nc(N)ncc2Oc2ccccc2Br)c(O)c1 | -14 | -1 | -22 | 21* | 4 | 6 | 2
COc1cc(C2c3cc4c(cc3OC(NCc3ccccc3)C2C)OCO4)cc(OC)c1OC (stereo not drawn) | -2 | 0 | -1 | -5 | 2 | . | .
COC(=O)c1cc2c(c3c4cc(OC)ccc4n(S(=O)(=O)c4cccc(C)c4)c13)C(=O)N(Cc1ccc(N(C)C)cc1)C2 | -18 | -1 | -23 | -4 | -2 | . | .
COc1ccc(-n2c(=S)[nH]c3cc(C(=O)NCc4ccc(F)cc4)ccc3c2=O)c(OC)c1 | 1 | 0 | -4 | 23* | 6 | 1 | 1
CC(=O)C(Cc1ccccc1)NC(=O)CN1c2cccc3cccc(c23)S1(=O)=O (stereo not drawn) | -262 | 0 | -300 | -207 | -65 | . | .
Nc1nc(Cl)cc(N2CCC(c3cc(-c4ccc(Cl)cc4)n[nH]3)CC2)n1 | 2 | 0 | 4 | 32* | 6 | 5 | 2
CCO[C@H]1OC(C(=O)Nc2ccccc2)=C[C@@H](c2ccc(Br)cc2)[C@@H]1CCCO | 1 | 0 | 5 | 24* | 9 | 7 | 2
CCOc1ccc(NC(=O)C2C(c3ccccc3)C2(Cl)Cl)cc1 (stereo not drawn) | -3 | 0 | -4 | 20* | 8 | 7 | 1
COc1ccc(-c2cn(-c3ccc(C)cc3C)c(=S)[nH]2)cc1OC | 7 | 0 | -1 | 20* | 8 | 4 | 2
CCOC(=O)C(Cc1ccnc2ccccc12)=NO | 1 | 0 | 4 | 20* | 1 | -1 | -1
CC(C)(C)c1ccc(S(=O)(=O)N2CCCC2C(=O)N2CCc3ccccc3C2)cc1 (stereo not drawn) | 0 | 0 | -1 | 4 | 5 | . | .
C/C(=N\Nc1nc2ccccc2s1)c1cccs1 | -4 | 1 | -9 | 25* | 7 | 8 | 3
Cc1ccc(CNC(=O)c2cccc3c2C(=O)c2ccc(N4CCCCC4)cc2S3(=O)=O)cc1 | -102 | -4 | -161 | 21* | 5 | 7 | 0
O=C(C[C@H]1CC[C@@H]2[C@H](COC[C@@H](O)CN2C(=O)C2CC2)O1)NCc1ccccc1Cl | -1 | 0 | 0 | -2 | -3 | . | .
COc1ccc(C2CC(c3ccccc3)=NN2C(=O)c2ccc(F)cc2)cc1 (stereo not drawn) | -1 | 0 | 0 | 6 | -3 | . | .
CC1CCN(C2(O)C(=O)Nc3ccc(Cl)cc32)CC1 (stereo not drawn) | 0 | 1 | -4 | 5 | -3 | . | .
CCN1CCCCC(NC(=O)c2ccc(F)c(F)c2)C1=O (stereo not drawn) | 2 | 0 | 1 | 3 | 1 | . | .
COc1ccc(C)c2sc(N(CCCN(C)C)C(=O)c3ccc(S(=O)(=O)N4CCc5ccccc5C4)cc3)nc12 | 0 | -2 | 2 | 31* | -9 | 21* | 11
O=C(Nc1ccc2c(c1)OCO2)c1cc(C2CCCCN2C(=O)c2ccc3c(c2)CCO3)on1 (stereo not drawn) | -3 | 0 | 1 | 3 | 0 | . | .

Screening data: PubChem, The Scripps Research Institute Molecular Screening Center
